# Assay outcomes deposited in PubChem BioAssay by The Scripps Research Institute Molecular Screening Center.
# GPR151 ag: activators of human GPR151, primary screen, cell-based, PathHunter beta-arrestin, luminescence | AID 1508602, 2020 | G-protein coupled receptor 151 (Homo sapiens), Q8TDV0 | PathHunter beta-arrestin GPR151 cells | 650,000 tested, 1% active | activation, % at 11.2 µM; in the data active = activation above about 4.9%;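 also: 0% = median of compound wells and 100% = cells with positive control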
# TEAD-YAP inh: TEAD-YAP interaction inhibition, primary screen, TEAD-YAP interaction inhibitor project, luminescence, HEK-TIYL cells | AID 1259422, 2018 | TEAD-Gal4/YAP UAS-luciferase luminescence | inhibition, % at 9.12 µM | 640,000 tested, 1.4% active; in the data active = inhibition above about 32%;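 also: 0% = median of test compound wells and 100% = reference inhibitor wells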
# FBW7 activator: FBW7 E3 ligase activators, primary screen, biochemical, AlphaScreen, human | F-box/WD repeat-containing protein 7 (Homo sapiens), Q969H0 | AlphaScreen FBW7–phospho-cyclin E peptide binding, activator screen | normalized activity (activation), % at 26.1 µM | 650,000 tested, 0.13% active | AID 1259310, 2017; in the data active = normalized activity above about 1.9%;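 also: purified mutant Fbw7 with reduced substrate affinity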
# MITF primary: MITF inhibitors, primary screen, biochemical, AlphaScreen, human; Microphthalmia-associated transcription factor (Homo sapiens), O75030; AlphaScreen MITF homodimerization, bead proximity signal; inhibition, % at 2.6 µM; 650,000 tested, 0.91% active; AID 1259374, 2018; in the data active = inhibition above about 50%;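 also: 0% = vehicle wells with protein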
# MITF confirm: MITF inhibitors, retest of hits, confirmation, biochemical, AlphaScreen, triplicate; inhibition, % at 2.6 µM; AID 1259372, 2018; 4,700 tested, 16% active; AlphaScreen MITF homodimerization, biotin/His-MITF beads; shares compounds with MITF primary;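 active = inhibition above a cutoff derived from the DMSO control wells, cut at about 28% in these data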;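 also: 0% = MITF dimer wells with DMSO only; inhibitors lower the bead chemiluminescence by keeping MITF from dimerizing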
# AS interf DR: AlphaScreen optical interference compounds, dose response, counter-screen, biochemical, HTS. AlphaScreen optical interference counterscreen, cell-free. shares compounds with MITF primary. AID 1259373, 2018. 480 tested, 6% active. IC50, µM; call rule not given here
# AlphaScreen intf2: AlphaScreen optical interference compounds, counter-screen for MITF inhibitor project, biochemical, triplicate. shares compounds with MITF primary. LysRS AlphaScreen counterscreen, signal interference. inhibition, % at 2.6 µM. 4,700 tested, 7.6% active. AID 1259376, 2018;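 active = inhibition above a cutoff derived from the DMSO control wells, cut at about 30% in these data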
# Starred values were filed as active, the others as inactive; . = no result shown. Shown are actives, neighbours in structure and some others; about 3.5% of the full set was active somewhere.
SMILES,GPR151 ag,TEAD-YAP inh,FBW7 activator,MITF primary,MITF confirm,AlphaScreen intf2,others
c1cncc(CNc2nc(Nc3ccc(N4CCOCC4)cc3)nc3c2ncn3C2CCCCC2)c1,-1,-3,0,14,.,.,
COC(=O)C1(O)CC(CC(C)C)=NN1C(=O)c1ccccc1 (centres undefined),0,-21,0,71*,0,-4,
COc1cc(/C=C/C(=O)NCc2ccccn2)cc(OC)c1OC,-1,-7,0,-5,.,.,
Cc1cc(C)c(C)c(S(=O)(=O)N2CCN(c3cccc(C(F)(F)F)c3)CC2)c1C,2,-3,0,63*,4,17,
O=C1CC(=O)N(c2cccc(Cl)c2)N1,0,1,1,0,.,.,
O=C(O)c1cc(S(=O)(=O)Nc2ccc(-n3cnnn3)cc2)ccc1O,0,-1,0,53*,41*,14,AS interf DR=>7.2
O=C(NCc1ccc2c(c1)OCO2)C1CCC(CNc2nc(=S)[nH]c3ccccc23)CC1 (centres undefined),0,0,0,57*,-13,-5,
COc1ccc(Br)cc1CN1CCCC(C(=O)N2CCCC2)C1 (centres undefined),1,0,0,79*,-3,15,
Cc1nc(SCC(=O)c2c(C)[nH]c3ccccc23)c2ccsc2n1,0,9,0,18,.,.,
COc1ccc(CN(C)CCc2ccccn2)cc1OCc1ccccc1,2,-14,0,62*,4,23,
CSCC(=O)N1CCC(Oc2cccc(C(=O)NCc3cccnc3)c2)CC1,1,12,0,6,.,.,
Cc1ccc(CN[C@H]2C[C@H]3C(=O)N[C@@H](Cc4c[nH]c5ccccc45)C(=O)N3C2)cc1,0,-5,0,10,.,.,
O=C(N/C(=C\c1cccnc1)C(=O)N1CCC(N2CCCCC2)CC1)c1ccccc1,-1,-6,0,-4,.,.,
C=CCNC(=O)/C(C#N)=C/C=C/c1ccccc1,-1,-7,0,-4,.,.,
S=c1nc2ccccc2c2[nH]c3ccccc3n12,-1,-8,0,56*,-7,2,
Cc1cc(NC2CCN(Cc3ccccc3)CC2)nc(-c2ccc(C(N)=O)cc2)n1,3,-10,0,-1,.,.,
COc1cc2nc(Nc3nc4ccccc4n3C)nc(Nc3cc(OC)c(OC)c(OC)c3)c2cc1OC,2,28,0,-9,.,.,
COc1cccc(C(=O)NNC2CC(=O)N(c3cccc(OC)c3)C2=O)c1 (centres undefined),1,1,0,-6,.,.,
Fc1ccc(-c2cc(N3CCN(c4ccccn4)CC3)nc(-c3cccnc3)n2)cc1,1,6,0,73*,15,15,
O=C(c1ccncc1)N1CCN(Cc2cccc(Br)c2)CC1,1,14,0,65*,-3,-3,
CCCCn1nnnc1SCC(=O)Nc1cccc(C(C)=O)c1,0,-4,0,68*,3,5,
CSc1ccc(CN2CCN(Cc3ccco3)CC2)cc1,0,1,0,85*,-1,-1,
O=[N+]([O-])c1ccc(O)c(/C=N/Nc2ncccc2[N+](=O)[O-])c1,0,-3,0,5,.,.,
CCc1ccc(OCCNC(=O)c2ccco2)cc1,-2,-23,0,3,.,.,
CC(=O)NCCC(=O)OC(C)C(=O)Nc1cccc(Cl)c1Cl (centres undefined),3,1,0,-4,.,.,
COc1ccc(-n2nc(C(=O)NCC(=O)Nc3ccc(F)cc3)c3ccccc3c2=O)cc1OC,1,17,0,-8,.,.,
Cc1cccc(NC(=O)C2CCCN2C(=O)OC(C)(C)C)c1 (centres undefined),0,-7,0,77*,5,1,
O=C1CC(N2CCN(CC3CCCO3)CC2)C(=O)N1Cc1ccccc1 (centres undefined),1,4,0,75*,11,18,
COc1ccc(CN2CCN(Cc3ccco3)CC2)cc1,-1,-21,0,71*,9,9,
